Screens: PubChem BioAssay, several laboratories
In the library only some 5.4% were active in any assay of this set; here they are far more common.
MIN6 prolif – inducers of beta-cell replication in MIN6 cells. MIN6 cells proliferation, ATPlite luminescence, 48 h; cells starved in 0.2% serum; 100% = growth in 10% serum. proliferation, % at 10 µM. hit rate 0.29% among 330,000;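 active = compounds whose signal lies at least 3.5 SD above the mean of all wells on their plate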
ALR H2O2 inh – human ALR oxidase inhibition via reduced H2O2; P55789; hit rate 3.8% among 290,000; inhibition, % (concentration not given with the values); purified ALR, DTT oxidation, H2O2 HRP-luminol luminescence;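 active = mean replicate inhibition above about 79%, with every replicate also reaching it, limit read from the data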
Target sequence (P55789 whole entry, looked up): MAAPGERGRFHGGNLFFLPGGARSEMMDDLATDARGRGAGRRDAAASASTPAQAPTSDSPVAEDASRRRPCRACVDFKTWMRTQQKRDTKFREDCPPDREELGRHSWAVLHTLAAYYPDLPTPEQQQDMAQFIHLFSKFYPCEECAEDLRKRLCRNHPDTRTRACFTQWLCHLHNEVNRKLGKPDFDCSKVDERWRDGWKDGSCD
Granule exo inh – blocks lytic granule exocytosis; inhibition, % at 10 µM; hit rate 0.66% among 360,000; TALL-104 LAMP-1 surface exposure, flow cytometry; cells stimulated with thapsigargin and PMA;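 active = inhibition above about 55%, limit read from the data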
PfM18AAP inh-1 – PfM18AAP enzyme inhibition. recombinant PfM18AAP, H-Glu-NHMec fluorogenic cleavage. hit rate 1.2% among 290,000. inhibition, % at 7.35 µM;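 active = inhibition above the campaign mean inhibition over all tested compounds plus 3 SD, cut at about 28% in these data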
JMJD2C inh – human JMJD2C demethylase inhibition; Q9H3R0; inhibition, % at 2.35 µM; hit rate 0.069% among 330,000; GST-JMJD2C(1-420) H3K9me3 demethylation, DELFIA europium; AID 2099;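 active = more than half of a compound's replicate wells show inhibition beyond 50%, single wells judged on their own value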;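 also: signal counts dimethyl H3K9 product captured on neutravidin plate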
Target sequence (Q9H3R0 1-420 limits assumed): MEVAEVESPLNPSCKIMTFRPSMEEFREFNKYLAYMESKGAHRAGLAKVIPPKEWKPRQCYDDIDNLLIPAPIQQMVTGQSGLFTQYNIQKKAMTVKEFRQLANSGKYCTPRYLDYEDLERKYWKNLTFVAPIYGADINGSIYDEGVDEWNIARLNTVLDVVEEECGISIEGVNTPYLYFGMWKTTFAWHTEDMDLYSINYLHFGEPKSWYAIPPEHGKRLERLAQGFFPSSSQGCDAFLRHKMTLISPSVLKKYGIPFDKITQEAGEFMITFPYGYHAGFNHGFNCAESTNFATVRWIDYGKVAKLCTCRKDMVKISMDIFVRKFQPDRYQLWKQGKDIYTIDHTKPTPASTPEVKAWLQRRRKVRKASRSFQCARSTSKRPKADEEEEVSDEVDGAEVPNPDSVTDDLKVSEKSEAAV
SMARCA2 activ – increases SMARCA2 function in MMTV reporter cells; MG213 cells, MMTV-luciferase reporter, dexamethasone, overnight; activation, % at 9.1 µM; hit rate 1% among 370,000; in the data active = activation above about 7.8%
PfM18AAP inh-2 – PfM18AAP inhibition, confirmation. shares compounds with PfM18AAP inh-1. recombinant PfM18AAP, H-Glu-NHMec fluorogenic cleavage. inhibition, % at 7.35 µM. hit rate 28% among 2,400. AID 2170;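 active = mean inhibition over replicate wells above the hit cutoff set for the earlier primary screen, cut at about 29% in these data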
CTSL1 counter – Cathepsin L (human) inhibition, confirmation. shares compounds with PfM18AAP inh-1. purified cathepsin L1, Z-Leu-Arg-MCA fluorescence. inhibition, % at 5.96 µM. 2,400 tested, under 10 active;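 active = average inhibition across replicates above the hit cutoff set in the earlier primary screen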
A number is an active result; n = inactive; u = inconclusive; x = no result shown.

SMILES	MIN6 prolif	ALR H2O2 inh	Granule exo inh	PfM18AAP inh-1	JMJD2C inh	SMARCA2 activ	PfM18AAP inh-2	CTSL1 counter
N#CC1=C(N)NC(=S)C(C(N)=O)C1c1ccccc1F (configuration not stated)	n	84.4	n	46.5	x	n	29.7	n
Cc1cc(NS(=O)(=O)c2ccc(NC(=O)CSc3nnc(SCc4ccc(Cl)cc4)s3)cc2)nc(C)n1	x	x	x	x	x	n	x	x
CCN1CCc2c(sc(NC(=O)c3ccc(S(=O)(=O)N(CC)c4ccccc4)cc3)c2C(N)=O)C1	n	n	n	36	n	n	n	n
Cc1ccc(C(=O)Nn2c(O)c(C=C3N=c4ccccc4=N3)sc2=S)cc1	n	n	n	54.7	n	n	n	n
CCN1CCN(CCC(=O)Nc2ccc(Br)cc2)CC1	n	n	n	n	n	n	x	x
CCCc1nnc(NC(=O)CSc2ncn[nH]2)s1	n	n	n	40	n	n	44	n
Cc1ccc(-c2nc(N)sc2C)cc1	n	x	n	n	n	n	x	x
Cc1nn(CC(=O)N2CCC(N3CCCCC3)CC2)c(=O)c2c1sc1ccccc12	n	n	n	n	n	n	x	x
O=C(CSc1ncn[nH]1)CSc1ncn[nH]1	n	94	n	48	n	n	n	n
O=C(NNc1ccccc1[N+](=O)[O-])Nc1ccc(F)cc1F	n	n	n	40.5	n	n	n	n
NNC(=O)c1cc(O)c(O)c(O)c1	n	98.6	n	65.4	n	n	44.3	n
O=C(O)c1ccc2nc(-c3ccco3)c(-c3ccco3)nc2c1	n	x	n	35	n	n	n	n
COc1ccc(C(=O)C2(C(=O)NC3CCCC3)CC(c3ccccc3C(F)(F)F)=NO2)cc1 (configuration not stated)	x	x	x	x	x	n	x	x
CC(=O)NC1(C)CCC2CC1C(C)=NC2(C)C (configuration not stated)	x	x	n	x	x	n	x	x
O=C(O)Cn1cnc2c(=S)nc[nH]c21	n	n	n	57.3	n	n	n	n
Cc1cc(NC(=O)c2ccccc2)c(Cl)cc1N	n	x	n	n	n	n	x	x
Nc1c(C(=O)Nc2ccc(Cl)cc2)sc2nc(N3CCOCC3)c3c(c12)CCCC3	n	n	n	42	n	n	n	n
CCc1ccc(N2CC(C(=O)Nc3ccc(S(=O)(=O)Nc4ncccn4)cc3)CC2=O)cc1 (configuration not stated)	n	n	n	n	n	n	x	x
COc1ccc(-c2nc(CS(=O)(=O)CC(=O)NCCCc3ccccc3)c(C)o2)cc1	n	u	n	n	n	n	x	x
CN(C(=O)c1ccc2c(c1)C(=O)N(CCC1=CCCCC1)C2=O)C1CCCCC1	n	n	n	n	n	n	x	x
CCN1CCN(C(=S)c2ccc(Br)cc2)CC1	n	n	n	39.9	n	n	n	n
O=C(Nc1ccc([N+](=O)[O-])cc1)Nn1cnnc1	n	n	n	81	n	n	72	n
O=C(c1ccc(Br)cc1)N1CCC(C(=O)N2CCN(c3ccccc3)CC2)CC1	n	n	n	n	n	n	x	x
O=C(NNc1ccccc1[N+](=O)[O-])Nc1cccc(Cl)c1	n	n	n	32.9	n	n	31.5	n
Cc1[nH]nc2c1[C@@H](c1ccccc1[N+](=O)[O-])C(C#N)=C(N)O2	n	n	n	36	n	n	n	n
SMILES	MIN6 prolif	ALR H2O2 inh	Granule exo inh	PfM18AAP inh-1	JMJD2C inh	SMARCA2 activ	PfM18AAP inh-2	CTSL1 counter
Cc1occc1-c1nc(-c2ccncc2)no1	n	n	n	n	n	n	x	x
CCOc1ccc(C(c2c(O)nc(SC)[nH]c2=O)c2c(O)nc(SC)[nH]c2=O)cc1	n	n	n	x	n	n	x	x
COCc1[nH]nc2c1C(c1ccc(F)cc1)N(c1ccc(OC)cc1)C2=O (configuration not stated)	x	x	x	x	x	n	x	x
Cc1nc2c(cc1C(=O)N/N=C/c1ccc(O)c(O)c1)c(=O)n(C)c(=O)n2C	n	n	n	62.2	n	n	68.1	n
Fc1cccc(Nc2c3c(nc4ccccc24)CCC3)c1	n	n	n	n	n	n	x	x
Cc1ccc(NC(=O)c2ccc(OC(=O)c3ccco3)cc2)cc1	n	n	n	n	n	n	x	x
C/C(=N\NC(=O)c1cccc(N/N=C(\C)c2cc(O)ccc2O)c1)c1cc(O)ccc1O	n	u	n	40.3	n	n	42.0	n
CC(=O)n1cc(/C=N/NC(N)=S)c2ccccc21	n	n	n	n	n	n	x	x
O=C(Cc1ccccc1)NN1C(=O)/C(=C/c2ccc(C(=O)O)cc2)SC1=S	n	x	n	34	n	n	n	n
CCn1c(=N)n(CC(=O)c2ccc(Cl)c(Cl)c2)c2ccccc21	n	n	n	n	n	n	x	x
CCC(=O)c1ccc(OCC(=O)Nc2nn3cnnc3s2)cc1	n	n	n	66	n	n	40	n
S=c1nc(-c2ccccc2Cl)[nH][nH]1	n	99.3	n	48.9	n	n	n	n
COc1cc(C(=O)NNc2nc3cc4c(cc3s2)OCO4)cc(OC)c1OC	n	99.2	n	40.6	n	n	n	n
CC1(C(=O)CSc2ncn[nH]2)CCC(=O)O1 (configuration not stated)	n	n	x	58	n	x	70	n
COC(=O)[C@]12C[C@H](CC(=O)N3CCC(c4ccccc4)CC3)C(=O)N(Cc3ccco3)C1=C[C@H](C(C)C)O[C@@H]2C1CC1	x	x	x	x	x	n	x	x
CCOC(=O)Cc1csc(NC(=O)CSc2nnc(-c3ccc(NS(=O)(=O)CC)cc3)o2)n1	n	97.9	n	39.4	n	n	n	n
CCOC(=O)[C@]12CCCCC/C=C\1N(CCc1ccc(Cl)cc1)C(=O)[C@H]2CC(=O)NCCC(C)C	x	x	x	x	x	n	x	x
CCOC(=O)[C@]12CCCC3=C1N(CCC3)C(=O)[C@@H](CC(=O)NCCCN1CCCC1=O)C2	x	x	x	x	x	n	x	x
CN(C)/C=C1\NC(=S)N(c2ccc(Cl)cc2)C1=O	n	n	n	67.5	n	n	44.1	n
N/C(=N\OC(=O)C12CC3CC(CC(C3)C1)C2)c1ccccn1	n	n	n	n	n	n	x	x
CCCC(=O)NC1CCCc2c1cnn2-c1ccc(C)c(C)c1 (configuration not stated)	n	n	n	n	n	n	x	x
O=C(Cc1cnn(-c2ccccc2)c1)c1ccc(O)c(O)c1O	n	99.5	n	38.1	n	n	n	n
CCOc1ccccc1OCCN1CCC(Cc2ccccc2)CC1	n	n	n	n	n	n	x	x
Cc1cccc2sc(NNC(=O)c3cc(=O)c4ccccc4o3)nc12	n	x	n	43.9	n	n	n	n
CCN(C(=O)Cn1nnc(-c2ccncc2)n1)c1ccccc1	x	x	x	x	x	n	x	x
COC(=O)CN(n1cnnc1)S(=O)(=O)c1ccccc1	n	n	n	78	n	n	85	n
CCN(CC)C(=O)CC[C@H]1CC[C@]2(CCCN(C(=O)C3CCCC3)C2)O1	x	x	x	x	x	n	x	x
CN(c1ccccc1)c1ccc(/C=C(/CCC(=O)O)c2nc3ccccc3s2)cc1[N+](=O)[O-]	x	x	n	x	x	n	x	x
